From PubChem
CR mimetic SO – yeast age-related superoxide inhibition as caloric restriction mimetic; S. cerevisiae aged cells, superoxide DHE fluorescence; active compounds read low; superoxide response (% of plate mean), % at 10 µM; 330,000 compounds, 0.18% hits; AID 2690;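 active = superoxide response under a set limit, about three screen SD below normal, cut at about 65% in these data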;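 note: yeast aged for seven days with compound at 30 °C before DHE staining; 100% = average MFI of all compound-treated wells on the plate with controls excluded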
A3A deaminase – inhibitors of human APOBEC3A DNA deaminase; recombinant A3A, FAM/TAMRA ssDNA deamination fluorescence; P31941; inhibition, % at 20 µM; 330,000 compounds, 0.41% hits;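 active = at least 40% inhibition at 20 µM here, with at most 30% in a related deaminase screen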;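 note: plate controls were A3A with DMSO for no effect and wells lacking A3A enzyme for full effect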
Target sequence (P31941 whole entry, looked up): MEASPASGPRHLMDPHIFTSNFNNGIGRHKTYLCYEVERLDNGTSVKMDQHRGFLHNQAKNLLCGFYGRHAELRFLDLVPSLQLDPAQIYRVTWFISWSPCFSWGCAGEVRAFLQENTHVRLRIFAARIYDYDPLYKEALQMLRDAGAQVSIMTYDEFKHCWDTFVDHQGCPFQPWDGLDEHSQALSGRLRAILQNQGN
ALR inh – inhibitors of human sulfhydryl oxidase ALR; P55789; purified ALR, DTT oxidation, H2O2 HRP-luminol luminescence; inhibition, % (concentration not given with the values); 290,000 compounds, 3.8% hits; AID 485317;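 active = mean replicate inhibition above about 79%, with every replicate also reaching it, limit read from the data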
Target sequence (P55789 whole entry, looked up): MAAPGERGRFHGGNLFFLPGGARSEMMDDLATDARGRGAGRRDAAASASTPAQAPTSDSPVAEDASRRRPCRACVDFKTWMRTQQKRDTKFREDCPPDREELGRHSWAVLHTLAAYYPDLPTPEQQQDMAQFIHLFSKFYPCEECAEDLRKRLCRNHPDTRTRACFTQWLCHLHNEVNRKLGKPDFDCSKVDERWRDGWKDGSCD
M18AAP inhibitor – blocks P. falciparum M18 aspartyl aminopeptidase; 290,000 compounds, 1.2% hits; inhibition, % at 7.35 µM; AID 1822; recombinant PfM18AAP, H-Glu-NHMec fluorogenic cleavage;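 active = inhibition above the campaign mean inhibition over all tested compounds plus 3 SD, cut at about 28% in these data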;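 note: 0% = plate median of test compound wells and 100% = 2 mM ZnCl2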
NRP1-CendR mod – modulators of CendR peptide binding to human neuropilin-1; 360,000 compounds, 0.85% hits; inhibition, % at 25 µM; O14786; FAM-RPARPAR peptide binding to NRP-1, fluorescence polarization;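 active = inhibition or corrected inhibition above about 18%, plus a signal ratio from 0.5 to 1.5, limit read from the data, passing the limit was not always enough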
A3G deaminase – blocks human APOBEC3G single-stranded DNA deamination. recombinant A3G, ssDNA deamination FAM/TAMRA fluorescence. 330,000 compounds, 0.28% hits. Q9HC16. inhibition, % at 20 µM. AID 493012;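 active = inhibition of at least 40% at 20 µM, with no more than 30% in the related APOBEC3A deaminase screen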;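 note: plate controls were DMSO wells with A3G for no effect and wells lacking A3G enzyme for full effect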
* = called active by the depositor. Shown are actives, neighbours in structure and some others; about 5.2% of the full set was active somewhere.

Screening CCN(CC)C(=O)N1c2ccccc2Sc2ccccc21 returned CR mimetic SO 82, A3A deaminase -1, ALR inh inconclusive, M18AAP inhibitor 5, NRP1-CendR mod -9 and A3G deaminase -5.
`CN1CCN(Cc2c(O)ccc3occ(C(=O)c4ccccc4)c23)CC1` gave CR mimetic SO 98, A3A deaminase -1, ALR inh 9, M18AAP inhibitor 0, NRP1-CendR mod 1 and A3G deaminase 0.
`O=C(CCN1C(=O)/C(=C/c2ccc(F)cc2)SC1=S)NCCc1cnc[nH]1` gave CR mimetic SO 109, A3A deaminase -6, ALR inh 98*, M18AAP inhibitor 12, NRP1-CendR mod -20 and A3G deaminase -6.
`Cc1nnc(SCC(=O)Nc2ccc(N3CCOCC3)cc2)n1Cc1ccccc1` gave CR mimetic SO 115, A3A deaminase 7, ALR inh 99*, NRP1-CendR mod 5 and A3G deaminase 5.
`O=C(O)c1ccc(N/N=C/c2cn(Cc3ccc(F)cc3)c3ccccc23)cc1` gave CR mimetic SO 119, A3A deaminase 0, ALR inh 99*, M18AAP inhibitor 14, NRP1-CendR mod 0 and A3G deaminase -4.
CCCN(CC(=O)Nc1ccccc1C)C(=O)c1ccc2ccccc2n1 was read as CR mimetic SO 95, A3A deaminase 3, ALR inh -11, NRP1-CendR mod -13 and A3G deaminase -5.
COc1cc(/C=N/Nc2nc(C)cc(=O)[nH]2)ccc1O was read as CR mimetic SO 96, A3A deaminase -8, ALR inh 98*, M18AAP inhibitor 19, NRP1-CendR mod 12 and A3G deaminase -5.
CC(C)(C)OC(=O)NCCCC[C@H](NC(=O)c1[nH]cnc1C(=O)Nc1ccccc1)C(=O)OC(C)(C)C was read as CR mimetic SO 83, A3A deaminase 5, ALR inh -19, NRP1-CendR mod 21* and A3G deaminase -1.
Screening COc1cccc(/C=N\NC(=O)c2ccc(C)nc2)c1 returned CR mimetic SO 106, A3A deaminase 12, M18AAP inhibitor 4, NRP1-CendR mod -2 and A3G deaminase 4.
For C=CCc1c(C)[nH]c(=S)c(C#N)c1C the results were CR mimetic SO 95, A3A deaminase 2, ALR inh 2, M18AAP inhibitor 0, NRP1-CendR mod -32 and A3G deaminase 34.
`CCCCOC(=O)CCn1c(=S)oc2ccccc21` gave CR mimetic SO 101, A3A deaminase -18, ALR inh -4, M18AAP inhibitor 3, NRP1-CendR mod 53* and A3G deaminase -4.
Screening CC(=O)Nc1ccc(OCC(O)CN2CCN(c3ccc(C)c(Cl)c3)CC2)cc1 (stereo not drawn) returned CR mimetic SO 90, A3A deaminase -2, ALR inh 98*, M18AAP inhibitor 8, NRP1-CendR mod 3 and A3G deaminase -5.
`CC1CC(C)CN(C(=S)Nc2ccc(OC(F)F)cc2)C1` (stereo not drawn) gave CR mimetic SO 124, A3A deaminase 2, ALR inh -2, M18AAP inhibitor -5, NRP1-CendR mod 14 and A3G deaminase 0.
For CCCCC(=O)Nc1ccc(N2CCCC2)cc1 the results were CR mimetic SO 100, A3A deaminase -1, ALR inh -5, M18AAP inhibitor 4, NRP1-CendR mod -26 and A3G deaminase -3.
For COc1cc(/C=N/NC(=O)/C(=C/c2ccccc2)CCO)ccc1O the results were CR mimetic SO 106, A3A deaminase -4, ALR inh 99*, M18AAP inhibitor 5, NRP1-CendR mod 7 and A3G deaminase -10.
`COc1ccc(C(=O)CSc2nccn2C)cc1` gave CR mimetic SO 89, A3A deaminase 2, ALR inh 99*, M18AAP inhibitor 0, NRP1-CendR mod -6 and A3G deaminase -4.
`COc1ccc(-n2nnnc2SCc2nc3ccccc3s2)cc1` gave CR mimetic SO 105, A3A deaminase 0, ALR inh 93*, M18AAP inhibitor 1, NRP1-CendR mod -14 and A3G deaminase 2.
`Cc1ccc(NC(=O)NC2=N/C(=C(/C#N)C(=O)N3CCCC3)c3ccccc32)cc1` gave CR mimetic SO 105, A3A deaminase 2, ALR inh -1, NRP1-CendR mod 3 and A3G deaminase -7.
